Sampled rows, rich in hits. Any-hit rate of the full collection: about 20%.
Shiga inhibitor = A qHTS for Small Molecule Inhibitors of Shiga Toxin. Vero cells, Shiga toxin protein synthesis inhibition reporter. inhibition, % at 38.7 µM. 290,000 compounds, 9.2% hits. AID 2315, 2010; in the data active = inhibition mostly above about 28%, no sharp cut-off; inactive = mostly below about 43%; also: 0% is about no effect
Pf growth 96h = Primary qHTS for delayed death inhibitors of the malarial parasite plastid, 96 hour incubation. P. falciparum luciferase reporter growth, 96 h. Potency, µM (titrated, usually from 28.7 µM), without a hit: at the highest dose activity change, negative = inhibition, hits mostly inhibitors. 320,000 compounds, 6.9% hits; also: potency is read from the fitted curve at half-maximal effect; % is scaled to controls: 0 for no effect and ±100 for the full control effect
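Luminescence readout: decreased luciferase signal marks inhibited growth of reporter-expressing P. falciparum in infected red cells (2% hematocrit, 0.05% parasitemia final), exposed to compound two generations (96 h, 37 C, 5% CO2).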
HCMV inh = qHTS Assay for inhibitors of the human cytomegalovirus (HCMV); HFF cells, HCMV-luciferase reporter, 72 h; stronger effect = lower value; activity change, negative = inhibition, % at 57.5 µM; 410,000 compounds, 4.5% hits; AID 1259415, 2018; in the data active = activity change below about -60%; inconclusive = no clear call, values can overlap the other calls; inactive = above about -39%; also: % is scaled to controls: 0 for no effect and ±100 for the full control effect
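Two compound doses tested in HFFs infected with HCMV-luciferase, MOI 1 PFU/cell, 72 h at 37C. Lysate luminescence read with OneGlo; data normalized against buffer-only and 10uM Salinomycin inhibitor controls.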
Cycloheximide cs = Cycloheximide Counterscreen for Small Molecule Inhibitors of Shiga Toxin; cell reporter, cycloheximide protein synthesis inhibition counterscreen; max response, %; 300,000 compounds, 12% hits; in the data active = max response mostly above about 13%, no sharp cut-off; inactive = mostly below about 14%; also: read at 38.3 µM for the half of the compounds with a filed dose; 0% is about no effect
Pf growth 48h = Primary qHTS for delayed death inhibitors of the malarial parasite plastid, 48 hour incubation; Potency, µM (highest dose often 28.7 µM), for inactives: at the top dose activity change, negative = inhibition, actives largely listed as inhibitors; AID 504832, 2011; 310,000 compounds, 5.9% hits; P. falciparum luciferase growth in erythrocytes, 48 h; also: potency is read from the fitted curve at half-maximal effect; % is scaled to controls: 0 for no effect and ±100 for the full control effect
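Firefly luciferase activity from engineered P. falciparum reports growth; inhibitors lower the luminescent signal. Cultures contained 2% hematocrit erythrocytes at 0.1% final parasitemia.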
The depositor's hits bear a star. Unless noted, calls follow the shape of the dose curve; as a rule, active = well fitted inhibition curve with a large enough effect; inconclusive = small, poorly fitted or top-dose-only effect, or another doubt; inactive = no such curve, though single readings can be large or run the other way.

Screening Cc1nn2c(NCc3cccnc3)c3c(nc2c1-c1ccccc1)CCC3 returned Shiga inhibitor 6, Pf growth 96h 1.5µM*, HCMV inh inconclusive, Cycloheximide cs 0 and Pf growth 48h inconclusive.
Screening O=C(COc1ccc(S(=O)(=O)N2CCCCC2)cc1)Nc1ccccc1F returned Shiga inhibitor -2, Pf growth 96h 9%, HCMV inh 15, Cycloheximide cs 1 and Pf growth 48h 12µM*.
For Cc1ccccc1C=O the results were Pf growth 96h -28%, HCMV inh -17 and Pf growth 48h 6%.
CCOc1ccc(N2C(=O)C(=O)/C(=C(/O)c3ccccc3)C2c2ccccc2[N+](=O)[O-])cc1 (centres undefined) was read as Shiga inhibitor 9, Pf growth 96h inconclusive, HCMV inh -73*, Cycloheximide cs -2 and Pf growth 48h -2%.
O=[N+]([O-])c1cccc(S(=O)(=O)NC2CC3CCC2C3)c1 (centres undefined) was read as Pf growth 96h -25%, HCMV inh -19, Cycloheximide cs -1 and Pf growth 48h 10%.
Screening O=C(NCCCN1CCOCC1)c1ccc(Cl)cc1Cl returned Shiga inhibitor 23, Pf growth 96h 75%, HCMV inh 48, Cycloheximide cs 17* and Pf growth 48h inconclusive.
Cc1ccc(C)c(-n2cc(CNCCCn3cccn3)c(-c3ccccc3)n2)c1 was read as Shiga inhibitor -5, Pf growth 96h -27%, HCMV inh -65*, Cycloheximide cs -1 and Pf growth 48h inconclusive.
`Cc1cccc(N2CCN(C(=O)c3cc4c(=O)n(C)c5ccccc5c4s3)CC2)c1C` gave HCMV inh 18.
`COc1cccc(Cc2nc3ccccc3nc2SCC(=O)Nc2cc(OC)ccc2OC)c1` gave HCMV inh 7.
`COc1ccc(N(CC(=O)N2CCN(c3cccc(OC)c3)CC2)S(=O)(=O)c2c(C)noc2C)cc1` gave HCMV inh -26.
Screening Cc1ccc(NC(=O)CCn2c(=O)[nH]c3ccsc3c2=O)cc1C returned Shiga inhibitor -12, Pf growth 96h inconclusive, HCMV inh -9, Cycloheximide cs 0 and Pf growth 48h -21%.
For Cc1cccn2c(=O)c3cc(C(=O)N4COCC4(C)C)n(Cc4ccccc4)c3nc12 the results were HCMV inh -36.
For O=C(CCN1C(=O)c2ccccc2S1(=O)=O)Nc1ccc(Cl)cc1 the results were Shiga inhibitor 35, Pf growth 96h -16%, HCMV inh -78*, Cycloheximide cs 1 and Pf growth 48h -7%.
`Cc1ccc(S(=O)(=O)NC(=O)C2(C)CCN2C(=O)c2ccccc2CCc2ccccc2)cc1` (centres undefined) gave HCMV inh 10.
For CCCCN(CC)CCCNC(=O)C1CCCN(c2ncnc3c2nc2n3CCCCC2)C1 (centres undefined) the results were HCMV inh -6.
`COc1ccc(CNCc2ccco2)cc1OCc1ccccc1` gave Shiga inhibitor 90*, Pf growth 96h 68%, HCMV inh 18, Cycloheximide cs 41* and Pf growth 48h 72%.
O=C(CNC1CC1)Nc1cc(C(F)(F)F)ccc1Cl was read as Shiga inhibitor 12, Pf growth 96h 1.5µM*, HCMV inh inconclusive, Cycloheximide cs 13 and Pf growth 48h 1.2µM*.
Screening CSc1ccc(CN2CCC(N3CCC(C(=O)NC4CC4)CC3)CC2)cc1 returned HCMV inh -12.
For COC(=O)c1c(C(=O)OC)c(-c2ccc(C(C)(C)C)cc2)n2c1CS(=O)C2 (centres undefined) the results were Shiga inhibitor -9, Pf growth 96h inconclusive, HCMV inh inconclusive, Cycloheximide cs 11 and Pf growth 48h 10µM*.
`Cc1c(C(=O)Nc2nc3ccccc3[nH]2)cccc1[N+](=O)[O-]` gave Shiga inhibitor 28, Pf growth 96h 43%, HCMV inh 184, Cycloheximide cs 15* and Pf growth 48h 78%.
`CCCc1ccc(-c2ccc(C(=O)O)cc2)nc1` gave Shiga inhibitor 65*, Pf growth 96h 0%, HCMV inh 42, Cycloheximide cs 26* and Pf growth 48h 183%.
O=C(c1cccs1)N(CC1CCCO1)c1nc(-c2ccccc2)cs1 (centres undefined) was read as Shiga inhibitor 35, Pf growth 96h 35%, HCMV inh -34, Cycloheximide cs 9 and Pf growth 48h inconclusive.
`COc1ccc(-c2nc(Cn3c(SCc4ccccc4F)nc4ccncc43)c(C)o2)cc1` gave Shiga inhibitor -14, Pf growth 96h 4.7µM*, HCMV inh 18 and Cycloheximide cs -2.
Screening Cc1cc(CNC[C@H]2O[C@@H](n3cnc(C(N)=O)n3)[C@H](O)[C@@H]2O)c(C)n1-c1cccnc1 returned HCMV inh -17.
`Cc1cc(Nc2ccccc2)n(C(=O)c2ccccc2)n1` gave Shiga inhibitor 73, HCMV inh -31, Cycloheximide cs 47* and Pf growth 48h 12%.
`O=C(N/N=C/C=C\c1ccccc1[N+](=O)[O-])c1ccco1` gave Shiga inhibitor -2, Pf growth 96h inconclusive, HCMV inh -4, Cycloheximide cs 12 and Pf growth 48h inconclusive.
For CC(C)(C)OC(=O)NCCCC[C@H](NC(=O)c1[nH]cnc1C(=O)Nc1ccc(Cl)cc1)C(=O)OC(C)(C)C the results were Shiga inhibitor -4, Pf growth 96h 5.9µM*, Cycloheximide cs 1 and Pf growth 48h 5.2µM*.
`COc1ccccc1CN1CCN(Cc2nc(Cc3ccccc3)no2)CC1` gave Shiga inhibitor -7, Pf growth 96h 12µM*, HCMV inh 12, Cycloheximide cs 0 and Pf growth 48h inconclusive.
Screening Cc1[nH]c2ccccc2c1C1(O)C(=O)N(Cc2ccccc2)c2ccc(Br)cc21 (centres undefined) returned HCMV inh -102*.
For COc1ccccc1NC(=S)NC(NC(=O)C(C)C)C(Cl)(Cl)Cl (centres undefined) the results were Shiga inhibitor -10, Pf growth 96h 12%, HCMV inh -28, Cycloheximide cs 1 and Pf growth 48h 7.4µM*.
`Cc1cc(C)c(C#N)c(SCCS(=O)(=O)c2ccc(C(C)(C)C)cc2)n1` gave Shiga inhibitor -8, HCMV inh inconclusive, Cycloheximide cs -2 and Pf growth 48h 7.4µM*.
For CCC(=O)N/C(N)=N/c1nc(C)c2cc(OC)ccc2n1 the results were Shiga inhibitor 71*, Pf growth 96h -19%, HCMV inh 2, Cycloheximide cs 23* and Pf growth 48h 3.3µM*.
For CCCOc1ccc(C(=O)N(Cc2ccccc2Cl)C2CCS(=O)(=O)C2)cc1 (centres undefined) the results were HCMV inh 10.
